# Hits are enriched below; roughly 18% of the tested compounds scored in any of these assays.
# TDP1 cell CPT – growth inhibition of DT40 Tdp1-/-;hTDP1 cells with camptothecin (screen for TDP1 inhibitors); chicken DT40 Tdp1-/-;hTDP1 cells + 20 nM CPT, ATP luminescence, 48 h; Potency, µM (highest dose often 46.2 µM), for inactives: at the top dose activity change, negative = growth inhibition, actives largely listed as inhibitors; actives 12% (n = 420,000); note: potency is the fitted concentration of half-maximal effect; nearly all actives have a fitted effect of over 55% in size
#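 Chicken DT40 Tdp1-/- cells complemented with human TDP1, 400 cells/well, exposed to compounds plus 20 nM camptothecin for at least 48 h at 37 C; viability read as ATP content by CellTiter-Glo luminescence.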
# DT40 TDP1 no CPT – qHTS for Inhibitors of human tyrosyl-DNA phosphodiesterase 1 (TDP1): qHTS in cells in absence of CPT. Potency, µM (series often up to 46.2 µM), for inactives: at the highest dose activity change, negative = growth inhibition, most hits filed as inhibitors. actives 15% (n = 420,000). DT40 Tdp1-/- hTDP1 cells, no CPT, ATP luminescence, 48 h; note: potency is the fitted concentration of half-maximal effect; nearly all actives have a fitted effect of over 55% in size
#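 Chicken DT40 Tdp1-/- cells stably complemented with human TDP1 were seeded at 400 cells/well with DMSO in place of 20 nM camptothecin. After compound pinning, cells grew at least 48 hr at 37 °C; viability read by CellTiter-Glo luminescence.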
# RORgamma inh – ROR gamma (mouse) transcription inhibition | Potency, µM (series often up to 53.6 µM), for the others: at the highest dose activity change, negative = inhibition, most hits filed as inhibitors | Drosophila S2 Gal4-RORgamma UAS-luciferase reporter, 20 h | AID 2551 | actives 5.4% (n = 310,000); note: potency is the fitted concentration of half-maximal effect; nearly all actives have a fitted effect of over 60% in size
# Target sequence (P51450 whole entry, looked up, the tested form may be a part): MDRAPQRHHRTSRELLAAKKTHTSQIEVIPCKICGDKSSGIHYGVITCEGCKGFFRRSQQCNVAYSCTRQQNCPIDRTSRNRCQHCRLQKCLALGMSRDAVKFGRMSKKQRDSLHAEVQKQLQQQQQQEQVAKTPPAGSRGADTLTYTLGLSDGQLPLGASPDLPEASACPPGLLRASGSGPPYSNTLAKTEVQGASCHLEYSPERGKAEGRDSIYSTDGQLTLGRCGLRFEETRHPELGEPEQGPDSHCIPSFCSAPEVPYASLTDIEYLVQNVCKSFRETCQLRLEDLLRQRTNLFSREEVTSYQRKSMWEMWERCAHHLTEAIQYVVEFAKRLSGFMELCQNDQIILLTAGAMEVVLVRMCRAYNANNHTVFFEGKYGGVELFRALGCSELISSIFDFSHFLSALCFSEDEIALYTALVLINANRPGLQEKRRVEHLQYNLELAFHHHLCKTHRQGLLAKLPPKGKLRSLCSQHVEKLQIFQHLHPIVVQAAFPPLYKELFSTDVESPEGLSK
#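 Luminescence from a UAS-regulated Photinus luciferase reporter in stably transfected Drosophila Schneider cells is measured; decreased signal marks ROR gamma inhibition. Fusion expression is induced by 700 uM copper sulfate for 20 hr.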
# IL1B secr inh – blocks inflammasome-driven IL-1 beta release | THP-1 LPS/ATP IL-1B secretion, AlphaLISA, 16 h; hits give low values | activity change, % at 57.5 µM | actives 4.7% (n = 360,000); in the data active = activity change below about -50%; inconclusive = mostly about -30% to -49%
#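 Secreted IL-1B measured by AlphaLISA bead assay after 16 h compound exposure of THP-1 cells; compounds (final up to 57.5 uM) added 1 h before LPS (250 ng/mL) and ATP (1.25 mM) stimulation; lower signal means less secretion.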
# LDHA block – inhibitors of human lactate dehydrogenase A; purified LDHA, NADH/diaphorase-resazurin fluorescence; hits give low values; actives 0.15% (n = 480,000); P00338; AID 1347041; activity change, % (values are at about 110 or 230 µM); in the data active = activity change below about -30%; inconclusive = mostly about -25% to -30%;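 note: plate controls were DMSO wells for no effect and wells without enzyme for full effect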
#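 Human LDH5 (2 nM) was incubated with 0.06 mM NADH and 0.2 mM pyruvate for 5 min at room temperature in Tris pH 7.4. Remaining NADH was coupled through diaphorase/resazurin, and resorufin fluorescence was read at 0 and 20 min.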
# VP16 counter – inhibits Gal4-VP16 luciferase reporter, ROR gamma counter-screen; Drosophila S2 Gal4-VP16 UAS-luciferase, luminescence, 20 h; actives 3.5% (n = 310,000); Potency, µM (top dose mostly 53.6 µM), for the others: top-dose activity, negative = inhibition, usual class: inhibitors;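 note: Gal4-VP16 expression switched on by copper sulfate through the metallothionein promoter; potency is the fitted concentration of half-maximal effect; nearly all actives have a fitted effect of over 50% in size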
# The depositor's hits bear a star; ? = inconclusive; · = no result given. Unless noted, calls come from the whole dose curve; as a rule, active = well fitted curve in the direction sought with a large enough effect; inconclusive = small, poorly fitted or top-dose-only effect, or another doubt; inactive = no such curve, though single readings can be large; an effect the other way counts as inactive or inconclusive. Unless noted, % is set by controls: 0 for no effect and ±100 for the full control effect.
SMILES,TDP1 cell CPT,DT40 TDP1 no CPT,RORgamma inh,IL1B secr inh,LDHA block,VP16 counter
CC(C)c1ccc(S(=O)(=O)Nc2cc3c(cc2NCc2ccccc2)n(C)c(=O)n3C)cc1,?,?,·,·,3,·
COc1cc(OC)c(OC)cc1/C=N/n1c(COc2ccccc2)n[nH]c1=S,1%,-28%,-39%,20,-3,-9%
Cc1ccc(C)c(CN2C(=O)c3ccccc3S(=O)c3ccc(C(=O)NCc4ccco4)cc32)c1 (configuration not stated),?,16µM*,·,·,-1,·
COCc1ccc(CN2CCC(C(=O)Nc3cccc(-c4cscn4)c3)CC2)o1,?,-25%,-35%,-73*,-6,?
COCCNC(=O)COC(=O)c1cccnc1SC,18µM*,-108%,-1%,20,-7,-4%
CCOc1ccc(N2C(=O)CC(N3CCN(c4ccc(C(=O)c5ccncc5)cc4)CC3)C2=O)cc1 (configuration not stated),?,21µM*,·,-3,-1,·
CC(C)(CO)NCc1cccc2ccccc12,·,·,·,·,9,·
C/C(=N\NC(=O)c1ccc(NS(=O)(=O)c2cccs2)cc1)c1ccc(C(C)(C)C)cc1,7.3µM*,9.2µM*,2%,65,-6,-7%
COc1ccc(N2CCN(C(=O)CCc3c(C)nc4cc(-c5ccc(Cl)cc5)nn4c3C)CC2)cc1,2%,-29%,·,·,2,·
COc1ccc(NC(=O)c2ccccc2)c([N+](=O)[O-])c1,-2%,?,?,-8,-1,28%
Cn1cc(-c2cc3n(n2)CCC(=O)N3CCCC(=O)Nc2ccc(F)cc2F)c2ccccc21,?,?,·,·,-5,·
CC(=O)Nc1cc(-c2ccc(N3CCN(C)CC3)cc2)cn2c(-c3ccccc3)cnc12,21µM*,16µM*,·,·,0,·
Clc1ccc(Cn2ncc3c(N4CCCCC4)ncnc32)c(Cl)c1,23µM*,12µM*,42%,-7,-5,10%
C=CCn1c(=O)/c(=C/c2ccc(O)cc2)s/c1=C(/C#N)c1nnc2n1CCCCC2,18µM*,23µM*,-1%,?,4,4%
CCOC(=O)C(NC(=O)c1ccc(C)cc1)C(=O)OCC,·,·,·,·,8,·
C=CCOC(=O)C1=C(C)NC(SCC(=O)N(CC)CC)=C(C#N)C1c1ccccc1 (configuration not stated),21µM*,21µM*,23%,-51*,8,-2%
CCOC(=O)C1=C(C)NC(C)=C(C(=O)OCCNC(=O)c2cccnc2)C1c1cccc([N+](=O)[O-])c1 (configuration not stated),23µM*,?,?,-59*,0,-21%
CCOC(=O)c1c(NC(=O)c2ccc(C)cc2)sc2c1CC(C)(C)OC2,?,18µM*,-7%,-16,1,1%
CCOc1ccc(N2C(=O)c3c(C(=O)OC)ncn3CC2(C)C(=O)NC2CCCCCC2)cc1 (configuration not stated),·,·,·,·,4,·
Cc1nnc(SCc2nnc(-c3ccc(F)cc3)o2)n1-c1ccccc1,·,·,·,·,4,·
CCOC(=O)Cn1c(=O)c2c3c(sc2n(Cc2ccc(F)cc2)c1=O)CCCC3,·,·,·,·,-22,·
OCCC1CN(Cc2nc(-c3ccc(F)cc3)cs2)CCN1CCc1ccccc1 (configuration not stated),?,?,?,-10,-5,-7%
O=c1[nH]c(/C(Cl)=C/c2cc(Cl)ccc2O)nc2cc(Cl)ccc12,13µM*,13µM*,11%,-105*,-11,-4%
CC(=O)/C(C#N)=C1\NC(=O)C(Cc2ccc(C)c(C)c2)S1 (configuration not stated),0.58µM*,0.073µM*,12%,59,-2,5%
CN1CCN(c2ccc(Cl)cc2NC(=O)C2COc3ccccc3O2)CC1 (configuration not stated),?,29µM*,0%,-4,4,0%
SMILES,TDP1 cell CPT,DT40 TDP1 no CPT,RORgamma inh,IL1B secr inh,LDHA block,VP16 counter
O=C(NCCc1ccc2c(c1)OCCO2)c1ccccn1,?,?,-30%,-10,-8,?
C[C@H](O)[C@@H]1C(=O)N2CCc3ccc(-c4ccccc4)cc3[C@@H]2C[C@@H]1N(C)C(=O)Nc1cc(Cl)cc(Cl)c1,-19%,-23%,·,?,3,·
COC(=O)[C@@H]1[C@@H](C#N)C2(c3ccccc3-c3ccccc32)N(c2ccc(Cl)cc2)N1C#N,3.3µM*,3.7µM*,16µM*,?,-1,10µM*
N[C@@H](CCCCNC(=O)CCCC[C@@H]1SC[C@H]2NC(=O)N[C@H]12)C(=O)O,·,·,9%,·,·,-7%
Cc1ccccc1OCC(=O)Nc1ccccc1-c1ccccc1,-16%,6.5µM*,?,37,-2,-28%
CN(C)S(=O)(=O)c1ccc2c(c1)cc(C(=O)NCCc1ccco1)n2C,·,·,·,·,-24,·
Cc1ccc(C(C)NC(=O)Cc2c(C)[nH]c3ccccc23)o1 (configuration not stated),·,·,·,·,-9,·
CCN(C(=O)Cn1nc(Cc2cccnc2)c2ccccc2c1=O)c1cc(C)ccc1C,23µM*,23µM*,·,·,-6,·
CCN(CC)S(=O)(=O)c1ccc(/C=C/C(=O)OCC(=O)C(C)(C)C)cc1,·,·,·,·,2,·
S=C(NCc1ccccc1)N/N=C/c1ccc(OCCOc2ccc(Br)cc2)cc1,·,·,·,·,-3,·
CNc1ccc(/C=C/C(=O)c2cccc3ccccc23)cc1[N+](=O)[O-],16µM*,16µM*,29%,-92*,0,4%
O=C1C(Cl)=C(N2CCCCCC2)C(=O)N1c1ccc(Cl)cc1,-7%,?,?,23,-2,-10%
CNC(=O)NC(=O)CN(C)Cc1ccsc1,·,·,·,·,2,·
Cc1ccccc1Cn1nc(C)c(NS(=O)(=O)c2c(C)nn(C(F)F)c2C)c1C,·,·,·,·,-9,·
CNc1snc(C)c1C(=O)OCC(=O)c1ccc(Cl)cc1,13µM*,9.2µM*,·,16,-13,·
N#CC1=C(N)N(c2ccccc2)C2=C(C(=O)OC2)C12C(=O)N(Cc1ccccc1)c1ccccc12 (configuration not stated),·,·,·,·,0,·
CC(C)C(N)c1ccc2c(c1)OCCCO2 (configuration not stated),·,·,·,·,11,·
Cc1ccc(C)c(-c2csc(NC(=O)c3cc(C)on3)n2)c1,·,·,·,·,7,·
Cc1cc(/C=N/NC(=O)c2ccccc2F)c(C)n1-c1ccccc1,-18%,2%,13µM*,-25,-2,?

# From PubChem
